RGS16-Gao HTS = RGS16-Galphao interaction regulator (human); binding response (% of control), % at 10 µM; 220,000 tested, 0.38% active; O15492+P09471; bead-based flow cytometry RGS16-Galphao binding, fluorescence; actives lie on both sides; call rule not given here;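 further: Galphao activated by GDP with aluminum fluoride before binding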
RGS4-Gao reg = modulates binding of RGS4 to human Galphao; 220,000 tested, 0.33% active; Multiplexed bead flow cytometry; actives lie on both sides; binding response (% of control), % at 10 µM; AID 1415; P09471; in the data active means binding response below about 49% or above about 150%; inactive means in between;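 further: fluorescent Galphao activated with aluminum fluoride binding bead-coupled RGS4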
Target sequence (P09471 whole entry, looked up): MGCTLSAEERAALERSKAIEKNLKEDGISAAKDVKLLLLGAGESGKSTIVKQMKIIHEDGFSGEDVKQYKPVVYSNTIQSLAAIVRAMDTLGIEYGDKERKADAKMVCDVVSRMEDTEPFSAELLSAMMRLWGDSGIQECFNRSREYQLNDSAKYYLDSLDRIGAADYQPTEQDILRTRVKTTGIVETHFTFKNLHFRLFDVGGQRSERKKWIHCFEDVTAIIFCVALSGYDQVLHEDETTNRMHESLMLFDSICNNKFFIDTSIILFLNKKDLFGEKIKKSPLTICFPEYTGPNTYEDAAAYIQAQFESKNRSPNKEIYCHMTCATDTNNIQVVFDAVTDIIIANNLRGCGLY
RGS8-Gao = modulates binding of RGS8 to human Galphao | 220,000 tested, 0.34% active | response (percent of control binding), % at 10 µM | multiplexed bead flow cytometry; actives lie on both sides | P09471 | AID 1423; in the data active means response below about 60% or above about 140%; inactive means in between;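 further: Galphao activated as the GDP aluminium fluoride complex binding bead-coupled RGS8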
GSH fluor = GSH bead compound fluorescence profile; GSH beads flow cytometry, compound fluorescence 488/530 nm; stronger effect = higher value; fluorescence (KMESF) at 10 µM; 190,000 tested, 0.25% active; AID 1776; in the data active means fluorescence above about 89;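 further: glutathione beads carrying GST-tagged Bcl family fusion proteins plus one bare bead set; values are compound well signal with DMSO vehicle wells as background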
RGS7-Gao = regulators of human RGS7-Galphao interaction. P09471. Multiplexed bead flow cytometry, RGS7-Galphao binding; actives lie on both sides. binding response (% of control), % at 10 µM. 220,000 tested, 0.35% active. AID 1439; in the data active means binding response below about 49% or above about 150%; inconclusive means no clear call, values can overlap the other calls; inactive means in between;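 further: fluorescent Galphao held in activated GDP-AlF4 state binding bead-coupled RGS7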
Avidin bead fluor = avidin bead compound fluorescence profile. Avidin beads, compound fluorescence 488/530 nm, flow cytometry; stronger effect = higher value. fluorescence (KMESF) at 10 µM. 220,000 tested, 0.38% active; in the data active means fluorescence above about 47
* marks the source's active call; other numbers are inactive results; ? = inconclusive; . = no result shown; [ ] = another dose, or the depositor's remark. Compounds with a hit are over-represented: about 1.2% of the library has one in this group of screens.

SMILES	RGS16-Gao HTS	RGS4-Gao reg	RGS8-Gao	GSH fluor	RGS7-Gao	Avidin bead fluor
Cc1cccc(C)c1N1CCc2cn[nH]c21	100	102	96	12	102	48*
CN(C)CCCNC(=O)c1cc(S(=O)(=O)N2CCOCC2)ccc1F	172	166*[activator]	142*[activator]	31	141	9
O=C(O)c1ccc(-c2ccco2)n1Cc1ccccc1	97	101	100	48	104	7
OC(CSc1ccccc1Cl)CN1CCN(c2ccccc2F)CC1 (stereo not given)	101	100	96	36	120	89*
Fc1ccc(Cn2nnnc2C(c2ccc(Cl)cc2)N2CCSCC2)cc1 (stereo not given)	85	89	96	39	100	6
Cc1sc2ncnc(Nc3ccccc3)c2c1C	106	108	99	13	138	92*
COc1cc(-c2nnc(-c3cc(OC)c(OC)c(OC)c3)o2)cc(OC)c1OC	101	102	102	102*	99	5
CCCC(=O)Nc1ccc2oc(-c3ccc(OC)c(Br)c3)nc2c1	101	103	99	24	109	54*
C[C@@]12CC(=O)NC1N(C(=O)c1ccccc1)C(c1ccccc1OC(=O)c1ccccc1)C2 (stereo not given in full)	105	100	100	250*	103	7
CCc1nc2sc(C)c(C)c2c(=O)n1CCO	141	130	105	28	120	52*
COc1ccc(S(=O)(=O)N2CCCCCC2)cc1NC(=O)Cc1ccccc1	102	98	97	8	106	48*
CCCOC(=O)c1ccc(-c2c(C)noc2-c2ccc(OC)cc2O)o1	104	102	102	24	101	17
COC(=O)[C@@H]1C[C@@H]2CC[C@@H](O)C[C@@H]2N1Cc1ccc(Cl)cc1	97	95	99	.	?	8
CC1C2CC(CC1(C)C)N(C(=O)Nc1ccc3nccnc3c1)C2 (stereo not given)	99	98	100	12	102	9
Cc1cc(C(=O)OCC(=O)NC(C)C)c(C)o1	100	101	102	269*	102	7
COCCn1c(SCC(=O)NC(=O)NC(C)C)nc2ccccc21	100	100	100	17	102	51*
O/N=C/c1ccc(OCc2ccccc2)c(Cl)c1	51	88	82	12	92	7
CCN1/C(=C/c2ccc3cc(C)ccc3[n+]2CC)Sc2cc(C)c(C)cc21	91	113	80	15	144	25
COc1ccccc1NC(=O)Nc1ccnn1C1CCCCC1	102	100	96	266*	97	6
Cc1ccc(N/C=C(/C#N)c2ccsc2)cc1	103	102	102	26	100	12
CC(C)CC(NC(=O)c1ccc(Cl)cc1)C(=O)OCC(=O)c1ccc2c(c1)NC(=O)CO2 (stereo not given)	100	110	108	239*	111	4
CCOc1ccc(NC(=S)Nc2ccc(OCC)cc2)cc1	108	101	104	14	101	12
COc1ccc(NC(=O)CSc2ccc(F)cc2)cc1S(=O)(=O)N1CCCCC1	102	104	103	8	106	3
CCOC(=O)/C(C#N)=C(\O)c1ccc(NC(=O)c2ccc([N+](=O)[O-])cc2)cc1	132	127	107	.	?	59*
Cc1ccc([N+](=O)[O-])cc1N(CC(=O)N1CCCCC1)S(C)(=O)=O	107	102	102	15	?	13
SMILES	RGS16-Gao HTS	RGS4-Gao reg	RGS8-Gao	GSH fluor	RGS7-Gao	Avidin bead fluor
Cc1cccc(Cl)c1NC(=S)N1CCN(c2ccc([N+](=O)[O-])cn2)CC1	87	86	93	.	?	7
Cc1cc2occ(CC(=O)O)c2cc1C	95	97	101	234*	98	7
O=C1c2ccccc2NC(c2ccc3c(c2)OCCO3)N1c1ccc2c(c1)OCCO2 (stereo not given)	103	107	101	262*	102	8
CC(C)(O)C#Cc1ccc(CN2CCN(Cc3ccccc3)C(CCO)C2)s1 (stereo not given)	104	100	98	10	98	2
N#Cc1cccc(NC(=O)CC2CCCCC2)c1	116	112	107	260*	108	9
CC1CCCN(C(=O)C2CCN(CCCc3ccccc3)CC2)C1 (stereo not given)	95	91	97	24	98	35
COc1ccc(OCCNS(=O)(=O)c2ccc3oc4ccccc4c3c2)cc1	110	103	100	10	103	10
COc1cc2c3c(c1OC)C1(C=CC(=O)C=C1)CC3N(C(=O)CCC(=O)O)CC2 (stereo not given)	97	98	101	.	?	7
CNC(=S)N1N=C(c2ccc(Br)cc2)CC1c1ccc(N(C)C)cc1 (stereo not given)	104	104	102	16	?	9
O=[N+]([O-])c1ccc(Sc2ccccc2)nc1	106	100	103	13	98	5
Nc1ccc(SCc2nc3cccc4c3n2CCC4)cc1	98	97	98	.	?	6
CC1Oc2ccccc2N(CC(=O)NCc2ccccc2)C1=O (stereo not given)	104	100	103	24	104	11
CC(C)Cn1c(N)c(C(=O)CSc2ncnc3sc4c(c23)CCCC4)c(=O)n(C)c1=O	91	101	98	101*	98	3
CC(=O)N1c2ccccc2NC2=C(C(=O)CCC2)C1c1cccnc1 (stereo not given)	105	97	96	19	105	49*
CCCc1cc(=O)[nH]c(SCC(=O)Nc2ccc3c(c2)CCC3)n1	113	103	102	13	100	11
CC(C)NC(=O)CCCc1c[nH]c2ccccc12	105	101	100	8	121	58*
Cc1ccc(S(=O)(=O)Nc2nonc2C)cc1	29	38*	34*	33	31*	4
CCN(CC)c1ccc(/C=C2\C(=O)c3ccc(C(=O)O)cc3C2=O)cc1	98	97	98	306*	95	13
COC(=O)c1c(C)c[nH]c1C	98	100	102	24	102	8
CCN(CC)C(=O)C[n+]1cccc(/C=N/O)c1	112	101	103	8	97	4
O=C(COc1ccccc1)NC(=S)Nc1ccc(Br)cn1	103	100	104	.	?	6
Cc1ccc(C(=O)NCCc2nc3ccccc3[nH]2)cc1[N+](=O)[O-]	137	102	109	5	100	3
Cc1ccc(C2=NN(CCC(=O)NCc3ccc4c(c3)OCO4)C(=O)CC2)cc1	119	115	97	226*	115	32
CCOc1ccc(C2=Nn3c(nnc3-c3ccccc3OC)SC2)cc1	99	99	99	11	100	10
O=C(NCCN1CCN(Cc2ccccc2)CC1)C1c2ccccc2C(=O)N2CCc3ccccc3C12 (stereo not given)	100	112	100	20	150	112*

Assay outcomes: PubChem, NMMLSC
